Six compounds from PubChem BioAssay can be followed below.

The nature of test [1]: compounds binding Alexa647 anti-His antibody – biochemical, small-molecule microarray, 635 nm fluorescence, artefact control for SMM control protein annotation, primary screen (AID 1128).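 Also: score merges feature fluorescence with signal-to-noise for each printed compound spot.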 The note with it: higher = more signal.
The test system of test [2] is Human papillomavirus type 1a E7 protein (residues 1-88). Nature of the test: HPV1a E7 small-molecule binders, primary screen, biochemical, small-molecule microarray, residues 1-88, 635 nm (AID 1129). The note with it: small-molecule microarray binding, fluorescence 635 nm; higher = more signal.
In test [3] the target is Focal adhesion kinase 1 (Homo sapiens) (UniProt Q05397). Nature of the test: PTK2 protein binding on printed compound slides – biochemical, small-molecule microarray, 635/667 nm fluorescence, BSA, DTT, primary screen (AID 1130).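 Also: composite of spot emission at 667 nm and signal to noise over triplicate slides.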 Particulars: 635 nm fluorescence, higher = more signal.
Focal adhesion kinase 1 (Homo sapiens), sequence (Q05397 whole entry, looked up): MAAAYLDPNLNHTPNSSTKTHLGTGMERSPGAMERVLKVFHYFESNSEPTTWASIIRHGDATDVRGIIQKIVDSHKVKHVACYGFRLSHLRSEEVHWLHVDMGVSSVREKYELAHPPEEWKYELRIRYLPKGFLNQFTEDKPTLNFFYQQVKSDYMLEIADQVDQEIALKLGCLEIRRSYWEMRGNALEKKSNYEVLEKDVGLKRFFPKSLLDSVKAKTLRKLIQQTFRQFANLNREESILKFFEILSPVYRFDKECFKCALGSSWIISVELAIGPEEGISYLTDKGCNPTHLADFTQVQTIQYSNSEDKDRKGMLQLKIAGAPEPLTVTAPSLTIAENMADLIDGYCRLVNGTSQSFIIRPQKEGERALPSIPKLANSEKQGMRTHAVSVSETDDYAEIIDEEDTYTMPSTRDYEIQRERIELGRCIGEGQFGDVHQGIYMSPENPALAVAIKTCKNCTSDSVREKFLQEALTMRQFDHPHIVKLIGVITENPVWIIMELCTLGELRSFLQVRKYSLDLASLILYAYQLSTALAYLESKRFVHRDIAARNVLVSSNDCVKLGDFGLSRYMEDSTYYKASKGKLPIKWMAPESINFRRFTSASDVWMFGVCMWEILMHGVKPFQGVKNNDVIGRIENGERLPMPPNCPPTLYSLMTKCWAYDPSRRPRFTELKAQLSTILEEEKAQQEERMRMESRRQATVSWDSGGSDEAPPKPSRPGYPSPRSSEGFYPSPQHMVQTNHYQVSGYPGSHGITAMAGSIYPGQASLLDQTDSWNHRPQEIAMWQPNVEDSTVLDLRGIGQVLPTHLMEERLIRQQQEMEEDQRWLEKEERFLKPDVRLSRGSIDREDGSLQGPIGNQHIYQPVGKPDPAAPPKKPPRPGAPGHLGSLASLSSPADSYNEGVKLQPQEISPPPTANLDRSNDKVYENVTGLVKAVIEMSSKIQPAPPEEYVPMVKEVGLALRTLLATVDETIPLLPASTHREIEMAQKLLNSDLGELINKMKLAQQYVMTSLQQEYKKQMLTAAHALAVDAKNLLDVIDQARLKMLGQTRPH
Test [4] relates to Fibrinogen (Alexa647-labelled). The experiment in a line: Alexa647-fibrinogen binding to printed small molecules – biochemical, small-molecule microarray, 635/667 nm fluorescence, artefact control for SMM control-protein annotation, profiling panel (AID 1131).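 Also: z-score merges 667 nm fluorescence with per-spot signal-to-noise over triplicate slides.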 The note with it: fibrinogen-A647 binding fluorescence, higher = more signal.
For test [5], the target named is Follistatin (Homo sapiens) (UniProt P19883). Nature of the test: FST protein binding to printed compounds – biochemical, small-molecule microarray, 635/667 nm fluorescence, primary screen (AID 1132). Particulars: 635 nm fluorescence, higher = more signal.
Follistatin (Homo sapiens), sequence (P19883 whole entry, looked up): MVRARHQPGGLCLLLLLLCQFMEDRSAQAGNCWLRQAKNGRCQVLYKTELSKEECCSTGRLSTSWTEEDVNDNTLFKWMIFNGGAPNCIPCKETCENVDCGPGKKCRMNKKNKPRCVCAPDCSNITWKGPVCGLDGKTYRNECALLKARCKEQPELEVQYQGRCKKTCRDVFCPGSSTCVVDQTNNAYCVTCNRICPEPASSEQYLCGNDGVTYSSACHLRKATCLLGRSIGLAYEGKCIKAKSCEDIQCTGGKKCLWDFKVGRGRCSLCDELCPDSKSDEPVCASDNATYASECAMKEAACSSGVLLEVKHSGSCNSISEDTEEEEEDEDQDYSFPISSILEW
Test [6] addresses Fibroblast growth factor 2 (Homo sapiens) (UniProt P09038). Nature of the test: basic fibroblast growth factor binding to printed compounds – biochemical, small-molecule microarray, 635/667 nm fluorescence, primary screen (AID 1133). The note with it: FGF2, fluorescence 635/667, higher = more signal.
Test [7] in a line: JC-1 mitochondrial potential readout, lung cancer cells – cell-based, A549, JC-1 fluorescence, basal, 24 h, 100 nL, profiling panel (AID 1138).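 Also: A549 lung adenocarcinoma cells under basal conditions with no added stimulus; test concentration not given here.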 The note with it: higher = more signal.
The test system of another test is Lefty1. The experiment in a line: Lefty1 protein binding to printed compounds – biochemical, small-molecule microarray, 635/667 nm fluorescence, primary screen (AID 1139). The note with it: fluorescence 635/667, higher = more signal.
The subject of test [8] is wheat germ agglutinin (Triticum aestivum), Alexa647-labelled. Nature of the test: Alexa647-WGA lectin binding to printed small molecules – biochemical, small-molecule microarray, 635/667 nm fluorescence, artefact control for SMM control-protein annotation, profiling panel (AID 1140).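 Also: score merges 667 nm feature emission with signal to noise over triplicate slides.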 The note with it: WGA-A647 binding, 635 nm fluorescence, higher = more signal.
Test [9] concerns the target Luciferin 4-monooxygenase (Photinus pyralis) (UniProt P08659). Nature of the test: inhibition of purified Photinus pyralis luciferase – biochemical, luminescence, purified enzyme, 2006 set, primary screen (AID 1141).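 Also: cell-free assay with purified firefly luciferase at 100 ng per well in PBS; test concentration not given here.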 Particulars: purified firefly luciferase, SteadyGlo luminescence, 30 min; higher = more signal, called active from +8 up or from −8 down.
Test [10] relates to Wnt5a (protein binding on small-molecule microarray). Nature of the test: small molecules binding Wnt5a protein – biophysical, small-molecule microarray, 635/667 nm fluorescence, primary screen (AID 1142).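 Also: fluorescence read at 667 nm with signal to noise per printed feature.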 The note with it: 635 nm fluorescence, higher = more signal.
Test [11] is described as follows: ATP-based viability of Huh7 replicon cells – cell-based, CellTiter-Glo luminescence, basal, 48 h, cytotoxicity control for HCV replication inhibitor project, primary screen (AID 1143).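 Also: Huh7 hepatoma cells carrying a hepatitis C replication reporter with no stimulus; test concentration not given here.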 The note with it: higher = more signal, called active from +8 up or from −8 down. Background: Replicon systems follow genome replication, usually without infectious particles.
Test [12] in a line: Pseudomonas biofilm growth suppression – PAO1 strain, BacTiter-Glo luminescence, LB-PBS, primary screen (AID 1144). The note with it: P. aeruginosa PAO1 biofilm, 12 h, higher = more signal.
Test [13] in a line: basal CRE-LacZ reporter activity in PC12 – cell-based, unstimulated, primary screen (AID 1145). Particulars: no forskolin, luminescence, 4.5 h, higher = more signal, called active from +8 up or from −8 down.
Test [14] can be described thus: forskolin-driven CRE-LacZ activity in PC12 – cell-based, CRE-LacZ reporter, forskolin-stimulated, primary screen (AID 1146).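 Also: PC12 cells with 6xCRE LacZ reporter stimulated by forskolin 10 µM; beta-galactosidase reporter signal reflecting CREB driven transcription.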 The note with it: luminescence, 4.5 h, higher = more signal, called active from +8 up or from −8 down.
Test [15] has as its target Streptavidin (Streptomyces avidinii) (UniProt P22629). Nature of the test: compounds binding control protein streptavidin – biophysical, small-molecule microarray, 635/667 nm fluorescence, artefact control for SMM compound annotation, primary screen (AID 1147).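 Also: signal reflects streptavidin binding to arrayed compounds as a control protein.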 Particulars: higher = more signal.
Test [16] in a line: probe aInhba binding on compound microarray – biochemical, small-molecule microarray, 635/667 nm fluorescence, primary screen (AID 1148).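 Also: score merges 667nm spot fluorescence with signal-to-noise for antibody binding to printed compounds.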 Particulars: higher = more signal.
Test [17] concerns the target Torsin-1A (Homo sapiens) (UniProt O14656). The experiment in a line: TOR1A wild-type binding on microarray – cell lysate, small-molecule microarray, lysate, 635/667 nm, primary screen (AID 1149). The note with it: COS7 hTOR1A-WT lysate, 635 nm fluorescence, higher = more signal.
Test [18] has the same target. Nature of the test: torsin A mutant lysate binding on microarrays – cell lysate, small-molecule microarray, COS7 lysate, 635/667 nm fluorescence, primary screen (AID 1150).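 Also: score pools 667 nm emission and signal to noise measuring lysate protein binding.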 Particulars: COS7 hTOR1A mutant lysate, 635 nm fluorescence, higher = more signal.
The subject of test [19] is Sonic hedgehog protein (Shh). The experiment in a line: Sonic hedgehog microarray binding compounds – biochemical, small-molecule microarray, 635/667 nm fluorescence, primary screen (AID 1151).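 Also: Shh protein binding to compounds spotted on small-molecule microarray slides; score combines spot fluorescence intensity with signal-to-noise across triplicate slides.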 Particulars: 635 nm fluorescence, higher = more signal.

The source made the active and inactive calls. Unless noted, no rule for the calls is given here.

Torsin-1A (Homo sapiens), sequence (O14656 whole entry, looked up): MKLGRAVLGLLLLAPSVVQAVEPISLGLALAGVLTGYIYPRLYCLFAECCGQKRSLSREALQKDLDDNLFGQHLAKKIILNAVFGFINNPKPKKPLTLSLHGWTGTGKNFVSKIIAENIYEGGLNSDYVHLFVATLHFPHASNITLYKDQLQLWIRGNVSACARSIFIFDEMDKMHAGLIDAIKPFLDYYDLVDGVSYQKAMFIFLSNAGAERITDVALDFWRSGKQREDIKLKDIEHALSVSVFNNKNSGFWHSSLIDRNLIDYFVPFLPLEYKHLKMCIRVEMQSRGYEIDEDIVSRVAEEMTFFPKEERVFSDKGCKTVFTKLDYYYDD
Fibroblast growth factor 2 (Homo sapiens), sequence (P09038 whole entry, looked up): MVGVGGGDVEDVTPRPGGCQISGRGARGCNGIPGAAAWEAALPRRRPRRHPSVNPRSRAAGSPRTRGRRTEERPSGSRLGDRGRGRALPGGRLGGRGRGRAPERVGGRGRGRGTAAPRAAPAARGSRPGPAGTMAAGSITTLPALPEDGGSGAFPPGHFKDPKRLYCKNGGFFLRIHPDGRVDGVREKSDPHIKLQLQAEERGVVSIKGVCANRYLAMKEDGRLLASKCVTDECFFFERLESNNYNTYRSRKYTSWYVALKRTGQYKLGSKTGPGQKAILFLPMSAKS
Luciferin 4-monooxygenase (Photinus pyralis), sequence (P08659 whole entry, looked up): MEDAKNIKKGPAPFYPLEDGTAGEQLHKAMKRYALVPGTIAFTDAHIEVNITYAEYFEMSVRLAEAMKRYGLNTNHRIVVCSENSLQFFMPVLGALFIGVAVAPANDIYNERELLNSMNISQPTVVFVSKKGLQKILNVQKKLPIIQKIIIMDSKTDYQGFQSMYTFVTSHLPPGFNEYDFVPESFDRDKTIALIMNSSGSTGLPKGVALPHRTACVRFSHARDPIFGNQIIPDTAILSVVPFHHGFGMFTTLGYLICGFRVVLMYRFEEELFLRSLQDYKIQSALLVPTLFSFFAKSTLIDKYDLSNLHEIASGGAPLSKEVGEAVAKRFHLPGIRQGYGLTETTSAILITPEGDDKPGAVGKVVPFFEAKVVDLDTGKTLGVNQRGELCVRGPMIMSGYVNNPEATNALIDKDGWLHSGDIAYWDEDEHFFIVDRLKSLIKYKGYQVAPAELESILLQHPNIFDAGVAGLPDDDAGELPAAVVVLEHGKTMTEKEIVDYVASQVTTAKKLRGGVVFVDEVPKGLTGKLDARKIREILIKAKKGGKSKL
Streptavidin (Streptomyces avidinii), sequence (P22629 whole entry, looked up): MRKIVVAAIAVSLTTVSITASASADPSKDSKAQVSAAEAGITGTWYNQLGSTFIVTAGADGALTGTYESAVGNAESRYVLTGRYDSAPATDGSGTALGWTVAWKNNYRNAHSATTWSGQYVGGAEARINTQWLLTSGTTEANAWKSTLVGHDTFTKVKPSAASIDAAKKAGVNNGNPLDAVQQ

In the case of `CN1C(=O)C2C=CC(C(O)c3ccc([N+](=O)[O-])cc3)N(Nc3ccccc3)C2C1=O` (stereo not given), the composite z-score turned out to be 0.358 in [1]; 1.23 in test [2]; 0.36 in test [3]; 0.999 in test [4]; 1.26 in test [5]; 0.531 in test [6]. Moreover, the composite z-score with Lefty1 was determined as 0.0022; in test [8] it was 1.04; in test [10], 0.288; in test [15] it was 1.65; in test [16] it was 0.179; in the test with Torsin-1A (Homo sapiens) [17] it was 0.0754. For the same compound, the results for the composite z-score (with Torsin-1A (Homo sapiens) [18]; in [19]) were 0.317 and -0.0538, respectively. In addition, the z-score in [7] was -0.387; in [9], -0.53 (inactive); in test [11], 0.349 (inactive); in test [12], -0.898 (inactive); in test [13], 0.0535 (inactive); in test [14], -0.323 (inactive).

With `CC1(C)OB(/C=C\CC(OC(=O)c2ccncc2)c2ccccc2)OC1(C)C` (stereo not given), the composite z-score in test [1] was 1.33; in test [2], 0.22; in test [3], -0.113; in [4], -0.857; in test [5], -0.397; in test [6] it was -1.03. The composite z-score was -1.2 in the test on Lefty1; -1.28 in test [8]; 0.496 in [10]; -0.452 in test [15]; -0.383 in test [16]; 0.432 in the test with Torsin-1A (Homo sapiens) [17]. For the same compound, the values for the composite z-score (with Torsin-1A (Homo sapiens) [18]; in test [19]) were -0.232 and -0.476, respectively. In addition, the z-score in test [7] was -0.242; in [9] it was -0.0512 (inactive); in [11], -0.635 (inactive); in test [12], 0.135 (inactive); in test [13], 3.3 (inactive); in test [14], 0.174 (inactive).

As for `O=C(O)C1=CC[C@H]2C(=O)N(c3ccccc3)C(=O)[C@@H]12`, the composite z-score is 0.39 in [1]; 1.2 in test [2]; 0.424 in test [3]; 0.272 in test [4]; 0.845 in test [5]; -0.12 in test [6]. Besides, the composite z-score in the test on Lefty1 came to 0.0347; in [8], 0.701; in test [10] it was 0.144; in test [15] it was 1.22; in test [16] it was 0.0448; with Torsin-1A (Homo sapiens) [17] it was 1. Besides, the composite z-score is 0.448 in the test with Torsin-1A (Homo sapiens) [18] and -0.323 in [19]. In addition, the z-score was -1.27 in test [7]; 1.57 (inactive) in test [9]; 0.704 (inactive) in [11]; 0.317 (inactive) in test [12]; 0.173 (inactive) in [13]; 0.676 (inactive) in test [14].

For `CCOC(=O)C1=CCC(c2cccn2C(=O)OC(C)(C)C)N(S(=O)(=O)c2ccc(C)cc2)C1` (stereo not given), the composite z-score was found to be 1.86 in test [1]; 1.21 in test [2]; 0.42 in [3]; 0.827 in test [4]; 1.13 in test [5]; 0.433 in test [6]. The composite z-score is 0.498 in the test with Lefty1; 1.2 in [8]; 0.0845 in test [10]; 1.99 in [15]; 0.18 in test [16]; 0.0444 with Torsin-1A (Homo sapiens) [17]. Moreover, the composite z-score with Torsin-1A (Homo sapiens) [18] turned out to be 0.461; in test [19], 0.157. Further, the z-score in test [7] was 1.22; in [9] it was -0.997 (inactive); in [11], -4.35 (inactive); in test [12] it was 0.0401 (inactive); in [13], 0.136 (inactive); in test [14], 19.4 (active).

In the case of `CN1C(=O)C2C=CC(C(O)c3cccs3)N(N(c3ccccc3)c3ccccc3)C2C1=O` (stereo not given), the composite z-score in test [1] is 2.34; in test [2], 1.08; in test [3], 0.663; in test [4] it was 0.954; in [5], 0.569; in test [6], -0.469. Also, the composite z-score is 0.169 in the test with Lefty1; 1.06 in test [8]; -0.0276 in test [10]; 0.827 in [15]; 0.0422 in [16]; 1.75 with Torsin-1A (Homo sapiens) [17]. Further, the figures for the composite z-score (with Torsin-1A (Homo sapiens) [18]; in [19]) were 0.0109 and -0.287, respectively. In addition, the z-score in test [7] was 0.7; in test [9] it was -0.697 (inactive); in test [11] it was 0.114 (inactive); in test [12] it was -0.176 (inactive); in test [13] it was 1.21 (inactive); in test [14], -0.324 (inactive).

`CCCCC=C[C@@H](NC(=O)C(C)(C)C)c1ccccc1`: the composite z-score in test [1] was 1.14; in test [2], 1.09; in test [3], 0.35; in [4], 0.935; in test [5], 0.495; in test [6], -0.0812. Further, the composite z-score with Lefty1 was found to be 0.302; in test [8] it was 0.814; in test [10], 0.5; in [15] it was 0.761; in test [16] it was 0.353; with Torsin-1A (Homo sapiens) [17] it was 0.226. In addition, the composite z-score with Torsin-1A (Homo sapiens) [18] is 0.487; in test [19] it was -0.0371. Further, the z-score in test [7] was -2.82; in test [9], 1.76 (inactive); in [11] it was -2.89 (inactive); in [12] it was 0.124 (inactive); in test [13], -0.185 (inactive); in test [14], 1.67 (inactive).
